According to the supplement of paper PMC10849652:
Of roughly 8,800 targets only a part is listed; those with a hit were picked by preference. About 0.5% of all pairs of compound and target were hits. Values without a mark were called inactive.

Tests used:
Assay in all cases: log2 fold change, soluble protein after heating vs DMSO (PISA); higher = thermal stabilisation; K562 lysate, 10 uM; active = over 0.2 and 3.5 SD of the protein, either way, in both replicates (recomputed)
[1] = compound: C1=CC=C(C=C1)[C@H](COC2=CC3=C(C=C2)NC(=O)N3)NC(=O)C4=CC=CN(C4=O)CC5=CC(=C(C=C5)F)F
In short: (§1)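 Soluble protein was defined as the supernatant remaining after 21,000xg for 90 min, following pooling of heated aliquots and adjustment to 0.5% NP-40 at 4°C. Before that, crude K562 extract at 1 mg/mL protein in PBS pH 7.4 with 1 mM MgCl2 was treated with 10 μM compound for 30 min and heated for 3 min across 48°C-58°C. Quantification used TMTpro 16plex LC-MS/MS with channel sums equalised, and values are log-two fold changes in thermal stability relative to solvent controls from duplicates.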

[2] = compound: CC1=C(SC2=C1C(=N[C@H](C3=NN=C(N32)C)CC(=O)N)C4=CC=C(C=C4)Cl)C
In short: as §1

[3] = compound: CC1=C2C(=CC=C1)N=C(N(C2=O)C3=CC=CC=C3C)CN4C=NC5=C(N=CN=C54)N
In short: as §1

[4] = compound: Cc1sc2c(c1C)C(c1ccc(Cl)cc1)=N[C@@H](CC(=O)OC(C)(C)C)c1nnc(C)n1-2
In short: as §1

[5] = compound: c1ccc([C@@H]2C[C@H]2NC2CCNCC2)cc1
In short: as §1

Chain of UniProt Q6WRX3 (Q6WRX3 whole entry, looked up): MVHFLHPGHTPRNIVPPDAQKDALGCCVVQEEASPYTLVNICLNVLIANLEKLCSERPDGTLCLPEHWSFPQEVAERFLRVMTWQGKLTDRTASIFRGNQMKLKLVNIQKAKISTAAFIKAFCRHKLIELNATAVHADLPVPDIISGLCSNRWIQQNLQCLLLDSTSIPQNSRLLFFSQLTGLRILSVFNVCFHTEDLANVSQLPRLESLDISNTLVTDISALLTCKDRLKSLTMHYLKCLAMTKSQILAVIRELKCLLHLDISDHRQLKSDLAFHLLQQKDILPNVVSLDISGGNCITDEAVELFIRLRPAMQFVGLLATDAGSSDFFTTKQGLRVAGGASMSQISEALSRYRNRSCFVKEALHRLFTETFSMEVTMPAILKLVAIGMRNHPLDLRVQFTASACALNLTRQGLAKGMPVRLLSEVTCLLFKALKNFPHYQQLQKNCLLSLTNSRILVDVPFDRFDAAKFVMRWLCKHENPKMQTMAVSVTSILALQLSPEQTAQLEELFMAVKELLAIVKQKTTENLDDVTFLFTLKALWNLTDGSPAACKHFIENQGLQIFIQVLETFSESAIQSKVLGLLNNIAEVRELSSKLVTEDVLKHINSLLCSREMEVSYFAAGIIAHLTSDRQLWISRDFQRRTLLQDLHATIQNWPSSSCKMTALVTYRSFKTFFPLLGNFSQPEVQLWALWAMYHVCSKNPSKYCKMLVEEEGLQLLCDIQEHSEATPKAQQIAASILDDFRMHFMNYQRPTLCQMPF
Chain of UniProt Q9BZI7 (Q9BZI7 whole entry, looked up): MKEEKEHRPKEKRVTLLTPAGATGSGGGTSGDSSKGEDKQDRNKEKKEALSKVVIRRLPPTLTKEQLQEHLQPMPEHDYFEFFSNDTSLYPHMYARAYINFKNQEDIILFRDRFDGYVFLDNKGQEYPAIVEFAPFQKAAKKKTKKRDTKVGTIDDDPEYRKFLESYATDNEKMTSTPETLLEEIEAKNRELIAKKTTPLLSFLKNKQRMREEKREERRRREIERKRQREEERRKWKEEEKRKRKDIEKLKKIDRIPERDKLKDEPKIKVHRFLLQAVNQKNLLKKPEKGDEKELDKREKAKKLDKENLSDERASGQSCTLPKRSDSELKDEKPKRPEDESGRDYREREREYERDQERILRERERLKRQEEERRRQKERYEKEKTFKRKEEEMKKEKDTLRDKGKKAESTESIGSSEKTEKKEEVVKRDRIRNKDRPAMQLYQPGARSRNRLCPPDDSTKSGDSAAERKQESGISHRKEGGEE
Chain of UniProt Q9HAV4 (Q9HAV4 whole entry, looked up): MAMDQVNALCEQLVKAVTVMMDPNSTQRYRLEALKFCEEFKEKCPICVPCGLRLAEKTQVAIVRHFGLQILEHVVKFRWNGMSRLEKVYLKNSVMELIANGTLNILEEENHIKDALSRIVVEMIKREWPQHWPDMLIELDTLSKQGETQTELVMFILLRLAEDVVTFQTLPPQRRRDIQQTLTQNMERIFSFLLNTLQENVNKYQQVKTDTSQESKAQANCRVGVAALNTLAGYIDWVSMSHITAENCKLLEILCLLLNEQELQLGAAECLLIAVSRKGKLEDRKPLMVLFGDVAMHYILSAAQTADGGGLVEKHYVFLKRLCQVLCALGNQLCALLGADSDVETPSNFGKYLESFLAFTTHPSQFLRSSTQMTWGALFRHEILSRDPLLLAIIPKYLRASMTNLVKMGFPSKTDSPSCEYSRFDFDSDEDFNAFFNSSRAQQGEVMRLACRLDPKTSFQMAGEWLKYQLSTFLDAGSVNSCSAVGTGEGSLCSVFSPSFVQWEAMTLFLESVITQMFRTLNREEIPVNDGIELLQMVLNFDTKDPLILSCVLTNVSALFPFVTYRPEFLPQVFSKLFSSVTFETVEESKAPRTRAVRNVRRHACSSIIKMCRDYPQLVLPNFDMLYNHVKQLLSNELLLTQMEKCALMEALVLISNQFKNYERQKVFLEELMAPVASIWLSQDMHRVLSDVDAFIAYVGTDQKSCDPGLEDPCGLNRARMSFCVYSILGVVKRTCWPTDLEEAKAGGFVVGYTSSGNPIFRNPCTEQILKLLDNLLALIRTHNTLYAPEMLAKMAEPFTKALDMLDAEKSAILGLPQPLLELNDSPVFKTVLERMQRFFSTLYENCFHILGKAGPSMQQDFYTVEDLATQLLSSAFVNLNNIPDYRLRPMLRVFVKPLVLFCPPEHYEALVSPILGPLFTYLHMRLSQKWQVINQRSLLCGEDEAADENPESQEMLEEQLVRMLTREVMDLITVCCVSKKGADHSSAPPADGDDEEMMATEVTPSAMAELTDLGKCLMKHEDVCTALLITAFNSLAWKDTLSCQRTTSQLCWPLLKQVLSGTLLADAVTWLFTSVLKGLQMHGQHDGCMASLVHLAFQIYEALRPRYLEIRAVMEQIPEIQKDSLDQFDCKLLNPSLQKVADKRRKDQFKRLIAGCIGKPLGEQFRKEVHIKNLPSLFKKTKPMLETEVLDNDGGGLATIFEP
Chain of UniProt Q9UBK9 (Q9UBK9 whole entry, looked up): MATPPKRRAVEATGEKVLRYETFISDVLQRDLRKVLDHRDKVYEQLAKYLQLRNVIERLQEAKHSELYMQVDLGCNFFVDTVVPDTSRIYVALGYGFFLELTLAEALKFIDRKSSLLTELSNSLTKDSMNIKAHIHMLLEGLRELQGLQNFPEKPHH
Chain of UniProt Q96NC0 (Q96NC0 whole entry, looked up): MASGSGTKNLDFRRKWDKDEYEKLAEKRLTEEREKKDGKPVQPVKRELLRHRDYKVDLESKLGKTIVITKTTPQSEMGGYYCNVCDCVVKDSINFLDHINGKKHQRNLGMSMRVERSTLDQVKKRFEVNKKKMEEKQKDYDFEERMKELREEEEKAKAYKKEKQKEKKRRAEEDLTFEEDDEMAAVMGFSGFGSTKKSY
Chain of UniProt Q99986 (Q99986 whole entry, looked up): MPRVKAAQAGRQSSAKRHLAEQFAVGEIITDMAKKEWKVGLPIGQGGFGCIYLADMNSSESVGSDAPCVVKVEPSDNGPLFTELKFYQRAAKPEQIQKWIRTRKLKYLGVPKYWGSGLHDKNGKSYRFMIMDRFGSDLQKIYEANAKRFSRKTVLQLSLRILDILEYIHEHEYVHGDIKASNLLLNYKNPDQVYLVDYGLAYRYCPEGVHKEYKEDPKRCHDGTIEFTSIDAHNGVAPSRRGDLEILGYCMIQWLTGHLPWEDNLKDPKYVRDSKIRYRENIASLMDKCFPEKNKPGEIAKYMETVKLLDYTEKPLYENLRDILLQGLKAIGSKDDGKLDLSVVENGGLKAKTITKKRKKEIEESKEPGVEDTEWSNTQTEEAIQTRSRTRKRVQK
Chain of UniProt Q9UBW7 (Q9UBW7 whole entry, looked up): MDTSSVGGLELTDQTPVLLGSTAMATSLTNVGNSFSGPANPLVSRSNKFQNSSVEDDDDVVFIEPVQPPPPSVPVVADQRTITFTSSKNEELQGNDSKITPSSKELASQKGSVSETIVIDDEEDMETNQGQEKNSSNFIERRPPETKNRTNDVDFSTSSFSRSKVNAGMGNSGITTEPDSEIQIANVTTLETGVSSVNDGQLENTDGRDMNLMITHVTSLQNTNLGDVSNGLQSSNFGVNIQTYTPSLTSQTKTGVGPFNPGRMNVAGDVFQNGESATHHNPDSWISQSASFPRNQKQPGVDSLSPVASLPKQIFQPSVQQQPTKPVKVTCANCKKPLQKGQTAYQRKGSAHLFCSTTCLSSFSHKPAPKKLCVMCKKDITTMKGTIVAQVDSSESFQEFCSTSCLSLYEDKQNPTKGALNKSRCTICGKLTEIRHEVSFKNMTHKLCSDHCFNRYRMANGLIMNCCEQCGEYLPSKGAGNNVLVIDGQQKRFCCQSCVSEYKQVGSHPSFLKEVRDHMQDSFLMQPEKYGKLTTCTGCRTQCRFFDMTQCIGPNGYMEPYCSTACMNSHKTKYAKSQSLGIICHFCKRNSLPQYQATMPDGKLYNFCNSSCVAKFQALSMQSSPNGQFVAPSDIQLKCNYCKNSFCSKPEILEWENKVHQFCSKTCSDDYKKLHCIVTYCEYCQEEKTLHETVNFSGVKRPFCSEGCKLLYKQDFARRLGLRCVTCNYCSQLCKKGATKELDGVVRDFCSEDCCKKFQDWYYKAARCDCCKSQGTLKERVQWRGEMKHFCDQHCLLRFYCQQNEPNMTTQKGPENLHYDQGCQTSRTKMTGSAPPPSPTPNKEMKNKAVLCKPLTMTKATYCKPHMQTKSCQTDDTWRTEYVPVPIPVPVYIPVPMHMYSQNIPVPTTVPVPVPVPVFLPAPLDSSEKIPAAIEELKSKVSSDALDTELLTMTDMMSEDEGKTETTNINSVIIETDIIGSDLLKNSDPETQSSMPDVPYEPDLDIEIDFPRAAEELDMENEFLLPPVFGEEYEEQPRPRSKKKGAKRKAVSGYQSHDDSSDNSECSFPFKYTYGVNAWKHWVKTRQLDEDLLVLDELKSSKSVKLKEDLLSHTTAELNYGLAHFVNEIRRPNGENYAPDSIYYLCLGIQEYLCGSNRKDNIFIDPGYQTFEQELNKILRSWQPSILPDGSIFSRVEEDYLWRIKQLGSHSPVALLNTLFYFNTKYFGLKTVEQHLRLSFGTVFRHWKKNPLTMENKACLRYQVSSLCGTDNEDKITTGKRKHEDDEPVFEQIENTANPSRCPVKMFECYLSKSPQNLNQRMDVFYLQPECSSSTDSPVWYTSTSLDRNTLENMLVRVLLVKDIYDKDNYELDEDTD
Chain of UniProt Q96GY0 (Q96GY0 whole entry, looked up): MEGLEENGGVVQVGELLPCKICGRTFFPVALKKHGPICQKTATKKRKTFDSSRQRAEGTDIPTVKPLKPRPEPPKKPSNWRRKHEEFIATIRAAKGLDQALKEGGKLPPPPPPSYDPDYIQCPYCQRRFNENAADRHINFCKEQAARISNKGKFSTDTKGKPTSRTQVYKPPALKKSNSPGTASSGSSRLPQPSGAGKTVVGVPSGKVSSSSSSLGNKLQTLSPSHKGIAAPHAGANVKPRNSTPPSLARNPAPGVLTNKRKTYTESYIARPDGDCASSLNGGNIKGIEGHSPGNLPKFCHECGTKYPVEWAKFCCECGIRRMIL
Chain of UniProt P63027 (P63027 whole entry, looked up): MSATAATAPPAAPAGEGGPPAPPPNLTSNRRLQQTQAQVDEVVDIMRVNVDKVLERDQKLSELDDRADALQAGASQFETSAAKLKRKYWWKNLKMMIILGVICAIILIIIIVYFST

Row | Target | log2 fold change [1] | log2 fold change [2] | log2 fold change [3] | log2 fold change [4] | log2 fold change [5]
1 | ZC3H11A (UniProt O75152) | -0.015 | 0 | 0.081 | 0.023 | 0.063
2 | YEATS4 (UniProt O95619) | -0.014 | 0.05 | -0.029 | 0.046 | 0.25
3 | WRN (UniProt Q14191) | 0.006 | -0.017 | 0.009 | 0.01 | 0.006
4 | XPO1 (UniProt O14980) | -0.024 | 0.023 | 0.012 | 0.008 | 0.023
5 | VHL (UniProt P40337) | 0.165 | 0.004 | -0.029 | -0.178 | 0.08
6 | VAV1 (UniProt P15498) | -0.025 | 0.001 | -0.011 | -0.017 | -0.068
7 | YRDC (UniProt Q86U90) | -0.009 | 0.02 | -0.046 | -0.029 | -0.053
8 | USP16 (UniProt Q9Y5T5) | 0.047 | -0.015 | 0.011 | 0.038 | -0.002
9 | VRK1 (UniProt Q99986) | -0.002 | 0.017 | 0.023 | -0.005 | 0.034
10 | VPS33A (UniProt Q96AX1) | 0 | 0.017 | 0.014 | -0.013 | -0.01
11 | YES1 (UniProt P07947) | -0.068 | -0.099 | 0.009 | -0.045 | 0
12 | WIPI2 (UniProt Q9Y4P8) | 0.03 | -0.033 | -0.008 | -0.055 | -0.096
13 | USP48 (UniProt Q86UV5) | -0.104 | -0.028 | -0.029 | 0.098 | -0.187
14 | XPO5 (UniProt Q9HAV4) | -0.046 | -0.021 | 0.002 | -0.021 | 0.032
15 | ZMYND8 isoform 19 (UniProt Q9ULU4) | -0.006 | -0.011 | 0.055 | 0.011 | -0.026
16 | VAMP2 (UniProt P63027) | -0.045 | -0.053 | -0.024 | 0.014 | 0.081
17 | XPOT (UniProt O43592) | -0.017 | 0.008 | 0.037 | 0.003 | 0.021
18 | ZFPM1 (UniProt Q8IX07) | 0.073 | -0.033 | -0.012 | -0.036 | 0.078
19 | YTHDF3 (UniProt Q7Z739) | -0.111 | 0.021 | 0.063 | -0.01 | -0.018

Row | Target | log2 fold change [1] | log2 fold change [2] | log2 fold change [3] | log2 fold change [4] | log2 fold change [5]
20 | VPS37B (UniProt Q9H9H4) | 0.028 | 0.039 | 0.01 | -0.01 | 0.064
21 | ZMYM2 (UniProt Q9UBW7) | 0.105 | 0.07 | 0.062 | 0.015 | 0.183
22 | UXT isoform 2 (UniProt Q9UBK9) | 0.033 | 0.026 | 0.008 | -0.053 | -0.071
23 | VAV3 isoform 4 (UniProt Q9UKW4) | 0.089 | -0.012 | 0.096 | 0.001 | -0.391
24 | WDR6 (UniProt Q9NNW5) | -0.001 | 0.02 | 0.008 | -0.021 | -0.013
25 | ZMYM1 (UniProt Q5SVZ6) | 0.009 | 0.099 | -0.012 | 0 | -0.2
26 | UTP18 (UniProt Q9Y5J1) | 0.117 | -0.005 | -0.088 | -0.013 | 0.059
27 | WDR62 isoform 4 (UniProt O43379) | 0.026 | -0.004 | -0.011 | 0.003 | 0.038
28 | VAC14 (UniProt Q08AM6) | -0.008 | -0.008 | 0.042 | -0.012 | 0.001
29 | ZNF451 (UniProt Q9Y4E5) | -0.038 | 0.03 | -0.014 | 0.018 | 0.009
30 | ZNF593 (UniProt O00488) | -0.038 | 0.051 | 0.008 | 0.127 | 0.035
31 | VPS18 (UniProt Q9P253) | -0.014 | 0.013 | 0.032 | 0.067 | 0.012
32 | ZC3H13 (UniProt Q5T200) | -0.005 | -0.039 | 0.013 | -0.061 | 0.136
33 | ZMYM4 (UniProt Q5VZL5) | 0.133 | -0.081 | -0.054 | -0.023 | 0.011
34 | WDR36 (UniProt Q8NI36) | 0.006 | 0.001 | 0.06 | 0.025 | 0.035
35 | ZZEF1 (UniProt O43149) | -0.022 | -0.004 | 0.012 | -0.05 | -0.028
36 | WDR41 (UniProt Q9HAD4) | 0.043 | 0.013 | 0.02 | -0.047 | -0.012
37 | ZMAT2 (UniProt Q96NC0) | 0.037 | -0.01 | 0.03 | 0.03 | 0.013
38 | VCPIP1 (UniProt Q96JH7) | -0.025 | -0.008 | 0.002 | -0.052 | -0.002

Row | Target | log2 fold change [1] | log2 fold change [2] | log2 fold change [3] | log2 fold change [4] | log2 fold change [5]
39 | UPF3B (UniProt Q9BZI7) | 0.031 | -0.008 | -0.043 | 0.022 | -0.097
40 | USP22 (UniProt Q9UPT9) | 0.039 | -0.025 | 0.012 | 0.045 | 0.055
41 | ZC3HC1 (UniProt Q86WB0) | 0.002 | 0.045 | 0.006 | 0.019 | 0.061
42 | VANGL1 (UniProt Q8TAA9) | 0.064 | 0.088 | -0.055 | -0.004 | -0.076
43 | ZSCAN21 (UniProt Q9Y5A6) |  |  |  |  | -0.074
44 | VPS72 (UniProt Q15906) |  |  | 0.027 | -0.015 | -0.035
45 | WAS (UniProt P42768) | 0.003 | -0.006 |  | -0.095 | 0.053
46 | VTN (UniProt P04004) | -0.009 | -0.039 | -0.094 | -0.053 | -0.222
47 | YBEY (UniProt P58557) |  |  | 0.046 | -0.016 | 
48 | ZYG11A (UniProt Q6WRX3) | -0.075 | -0.13 |  |  | -0.012
49 | WIPI1 (UniProt Q5MNZ9) | 0.094 | 0.023 |  | 0.035 | -0.031
50 | WAC isoform 5 (UniProt Q9BTA9) |  |  |  | -0.232 | 
51 | ZNF281 (UniProt Q9Y2X9) |  |  |  | -0.02 | 
52 | UNC13D (UniProt Q70J99) | -0.032 | 0.067 | 0.044 | 0.025 | 0.024
53 | ZNF598 isoform 3 (UniProt Q86UK7) | -0.037 | -0.014 | 0.006 | 0.034 | 0.025
54 | ZC2HC1A (UniProt Q96GY0) | 0.059 | -0.046 | -0.018 | 0.106 | -0.058
55 | VPS16 (UniProt Q9H269) | -0.035 | -0.009 | 0.041 | 0.011 | 0.005
56 | ZBTB40 (UniProt Q9NUA8) |  |  | -0.06 | -0.004 | -0.432 (active)
57 | ZNF346 (UniProt Q9UL40) | 0.031 | -0.017 |  | -0.205 (active) | -0.086
